From PubChem
An excerpt weighted towards active compounds, which were near 5.9% of everything screened.
VP16 counter: counter-screen for ROR gamma inhibitors: Gal4-VP16 reporter; Drosophila S2 Gal4-VP16 UAS-luciferase, luminescence, 20 h; Potency, µM (highest dose often 53.6 µM), without a hit: at the top dose activity, negative = inhibition, most hits filed as inhibitors; 310,000 tested, 3.5% active; AID 2546;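 also: Gal4-VP16 expression switched on by copper sulfate through the metallothionein promoter; % is scaled to controls: 0 for no effect and ±100 for the full control effect; nearly all actives have a fitted effect of over 50% in size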
GLP1R inv ag: inverse agonists of human GLP-1 receptor | HEK293 GLP-1R CRE-luciferase, luminescence, 24 h; GLP-1R form is constitutively active | P43220 | Potency, µM (top dose mostly 38.3 µM), for the others: at the top dose activity change, negative = inhibition, actives largely listed as inhibitors | 410,000 tested, 1.6% active | AID 624417; also: % is scaled to controls: 0 for no effect and ±100 for the full control effect; nearly all actives have a fitted effect of over 55% in size
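Luminescence readout: a drop in cAMP-driven luciferase signal flags inverse agonism at a constitutively active GLP-1R stably expressed in HEK293. Compound exposure lasted 24 hr at 37 deg C, 5% CO2.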
RORgamma inh: ROR gamma (mouse) transcription inhibition. P51450. Potency, µM (doses to about 53.6 µM), without a hit: at the top dose activity change, negative = inhibition, most hits filed as inhibitors. 310,000 tested, 5.4% active. Drosophila S2 Gal4-RORgamma UAS-luciferase reporter, 20 h; also: % is scaled to controls: 0 for no effect and ±100 for the full control effect; nearly all actives have a fitted effect of over 60% in size
Target sequence (P51450 whole entry, looked up, the tested form may be a part): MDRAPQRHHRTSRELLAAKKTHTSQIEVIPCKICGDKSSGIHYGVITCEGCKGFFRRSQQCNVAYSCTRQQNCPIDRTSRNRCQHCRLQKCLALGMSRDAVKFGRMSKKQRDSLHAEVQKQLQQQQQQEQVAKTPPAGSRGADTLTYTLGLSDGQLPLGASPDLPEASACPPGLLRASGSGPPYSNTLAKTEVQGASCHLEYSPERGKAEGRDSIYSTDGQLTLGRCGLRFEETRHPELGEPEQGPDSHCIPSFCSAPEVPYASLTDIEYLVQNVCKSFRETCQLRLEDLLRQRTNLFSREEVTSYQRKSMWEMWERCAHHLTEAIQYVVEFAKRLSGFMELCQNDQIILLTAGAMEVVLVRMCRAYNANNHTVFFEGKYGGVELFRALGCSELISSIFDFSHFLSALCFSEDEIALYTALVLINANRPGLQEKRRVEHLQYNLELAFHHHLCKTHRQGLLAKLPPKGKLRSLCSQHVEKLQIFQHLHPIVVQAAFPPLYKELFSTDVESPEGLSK
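Compounds are pin-transferred onto Drosophila Schneider cells expressing a copper-inducible Gal4–ROR gamma transactivation domain fusion. After 1 hr, copper sulfate is added to 700 uM final; luciferase is read 20 hr later.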
HEK293 tox: cytotoxicity counter-screen for GLP-1 receptor inverse agonists; Potency, µM (highest dose often 38.3 µM), for the others: top-dose activity change, negative = inhibition, actives largely listed as inhibitors; 410,000 tested, 0.13% active; HEK293 cAMP-luciferase reporter cells, luminescence, 24 h;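 also: loss of luciferase light is scored as toxicity; % is scaled to controls: 0 for no effect and ±100 for the full control effect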
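Compound-treated cells are incubated 24 hr at 37 deg C under 5% CO2 after a 12 hour attachment period, then luciferase detection reagent is added and luminescence is measured following 12 min at room temperature; lowered signal indicates toxicity.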
GLP-1R agonist: activates the human GLP-1 receptor; P43220; Potency, µM (highest dose often 45.6 µM), without a hit: top-dose activation, most hits filed as activators; 380,000 tested, 0.007% active; HEK293 GLP-1R CRE-luciferase, luminescence, 4-6 h; cells express a hypersensitive GLP-1R form; AID 624172; also: % of control where 0% means no effect
Numbers without * were called inactive; [ ] = another dose, or the depositor's remark. Calls follow the shape of the dose curve; as a rule, active = well fitted curve in the direction sought with a large enough effect; inconclusive = small, poorly fitted or top-dose-only effect, or another doubt; inactive = no such curve, though single readings can be large; an effect the other way counts as inactive or inconclusive. Potency is read from the fitted curve at half-maximal effect.

How did Cc1ccc(-c2cnc3ccccc3n2)cc1C do in these assays?
VP16 counter: inconclusive; GLP1R inv ag: -20.3%; RORgamma inh: 10µM*; HEK293 tox: -8.3%; GLP-1R agonist: -5.5%

How did Cc1cc(C)c2c(NC(=S)NC(=O)c3ccccc3)nn(C)c2n1 do in these assays?
VP16 counter: 5.01µM*; GLP1R inv ag: -11.7%; RORgamma inh: 1.41µM*; HEK293 tox: -25.5%; GLP-1R agonist: 1.6%

What do the screens show for `Oc1ccccc1C1SC(c2ccccc2O)SC(c2ccccc2O)S1` (stereo not drawn)?
GLP1R inv ag: 1.12µM*; HEK293 tox: inconclusive; GLP-1R agonist: -0.2%

How did COc1ccc2oc(-c3cccc(NC(=O)c4sc5c([N+](=O)[O-])cccc5c4Cl)c3)nc2c1 do in these assays?
GLP1R inv ag: 0.0%; HEK293 tox: 3.4%; GLP-1R agonist: 2.6%

What do the screens show for `COc1ccc(C(=O)NC(=S)NC(C)C)cc1Br`?
VP16 counter: 11.2µM*; GLP1R inv ag: 0.0%; RORgamma inh: 1.78µM*; HEK293 tox: -18.1%; GLP-1R agonist: 10.4%

How did CCOC(=S)SCc1cn2ccc(C)cc2n1 do in these assays?
VP16 counter: inconclusive; GLP1R inv ag: inconclusive; RORgamma inh: 14.1µM*; HEK293 tox: 4.8%[1.53 µM]; GLP-1R agonist: -12.1%

How did C/C(=N\NC(=O)c1ccccc1NC(=O)c1ccc(Cl)cc1)c1ccncc1 do in these assays?
VP16 counter: 0.891µM*; GLP1R inv ag: inconclusive; RORgamma inh: 0.562µM*; HEK293 tox: -6.8%; GLP-1R agonist: -3.9%

How did C=CCOc1c(Cl)cc(CNc2nccs2)cc1OC do in these assays?
VP16 counter: inconclusive; GLP1R inv ag: 1.5%[0.307 µM]; RORgamma inh: 5.62µM*; HEK293 tox: 1.3%[0.307 µM]; GLP-1R agonist: 0.0%

What do the screens show for `CN(C)S(=O)(=O)c1ccc(C(=O)NCCN2C(=O)S/C(=C\c3cccnc3)C2=O)cc1`?
VP16 counter: 2.0%; GLP1R inv ag: -1.6%; RORgamma inh: -6.3%; HEK293 tox: 0.7%; GLP-1R agonist: -0.5%

What do the screens show for `COc1ccccc1N1CCN(Cc2nc(N)nc(Nc3ccc(C)c(Cl)c3)n2)CC1`?
VP16 counter: 1.0%; GLP1R inv ag: 2.24µM*; RORgamma inh: 11.2µM*; HEK293 tox: 15.4%; GLP-1R agonist: -24.4%

What do the screens show for `COC(c1ccccc1)c1nnc(CCC(=O)N(C)CCCC2CCCC2)o1` (stereo not drawn)?
VP16 counter: inconclusive; GLP1R inv ag: 10µM*; RORgamma inh: inconclusive; HEK293 tox: -18.6%; GLP-1R agonist: 11.8%

What do the screens show for `Cc1ccc(S(=O)(=O)N2CCC(=O)N(C(COCc3ccc(Cl)cc3)Cc3ccccc3)CC2)cc1` (stereo not drawn)?
VP16 counter: 11.0%; GLP1R inv ag: 11.2µM*; RORgamma inh: -3.6%; HEK293 tox: 0.0%; GLP-1R agonist: 7.9%

What do the screens show for `CCc1ccc2oc(-c3cc(NC(=O)c4cc([N+](=O)[O-])ccc4N4CCOCC4)ccc3Cl)nc2c1`?
GLP1R inv ag: 10.1%; HEK293 tox: -3.0%; GLP-1R agonist: -1.5%

Results for CCCCCCCn1c2c(c(=N)c3c1CCC3)CCCC2 ?
VP16 counter: 5.62µM*; GLP1R inv ag: -8.6%; RORgamma inh: 6.31µM*; HEK293 tox: -28.9%; GLP-1R agonist: 8.9%

What do the screens show for `O=C(Nc1nnc(-c2ccccn2)o1)c1cccc(Br)c1`?
VP16 counter: 0.891µM*; GLP1R inv ag: 13.2%; RORgamma inh: 0.501µM*; HEK293 tox: 9.8%; GLP-1R agonist: -13.1%

What do the screens show for `C=CCn1c(-c2cc(OC)c(OC)c(OC)c2)n[nH]c1=S`?
VP16 counter: inconclusive; GLP1R inv ag: 4.2%; RORgamma inh: inconclusive; HEK293 tox: 5.5%; GLP-1R agonist: -6.0%

How did Cc1ccccc1NC(=S)NC(=O)COc1ccccc1C do in these assays?
VP16 counter: inconclusive; GLP1R inv ag: -3.5%; RORgamma inh: 12.6µM*; HEK293 tox: -18.3%; GLP-1R agonist: 3.3%

What do the screens show for `CC1CCN(C(=O)C2CCCN(c3ncnc4c3nc3n4CCCCC3)C2)CC1` (stereo not drawn)?
VP16 counter: -1.5%; GLP1R inv ag: -15.6%; RORgamma inh: 4.2%; HEK293 tox: -20.6%; GLP-1R agonist: 23.2%

Results for CN(C)c1ccc(C=Nc2ccccc2C(N)=O)cc1 ?
VP16 counter: 10µM*; GLP1R inv ag: -43.6%; RORgamma inh: inconclusive; HEK293 tox: -10.7%; GLP-1R agonist: -20.0%

How did COC(=O)c1ccccc1OCCOc1ccccc1C(=O)OC do in these assays?
VP16 counter: -0.4%; GLP1R inv ag: -11.6%; RORgamma inh: 20.7%; HEK293 tox: 24.9%; GLP-1R agonist: 25.6%

Results for Cn1ccnc1SCc1cn2cc(Br)ccc2n1 ?
VP16 counter: 10µM*; GLP1R inv ag: 4.47µM*; RORgamma inh: 11.2µM*; HEK293 tox: -13.0%; GLP-1R agonist: -20.6%

How did Cc1ccc(NC(=S)NC(=O)c2ccc(-c3ccc(Cl)cc3)o2)c(O)c1 do in these assays?
VP16 counter: -1.8%; GLP1R inv ag: inconclusive; RORgamma inh: 8.2%; HEK293 tox: -26.7%; GLP-1R agonist: -9.8%

How did O=c1c2nc(Br)n([C@@H]3O[C@@H]4CO[P@@](O)(=S)O[C@H]4[C@H]3O)c2nc2[nH]c(-c3ccccc3)cn12 do in these assays?
VP16 counter: -10.0%; RORgamma inh: 1.0%

Results for CCN(CC)CCn1c(NCc2nc3ccccc3n2Cc2ccccc2)nc2ccccc21 ?
VP16 counter: inconclusive; GLP1R inv ag: inconclusive; RORgamma inh: 11.2µM*; HEK293 tox: inconclusive; GLP-1R agonist: -2.3%

What do the screens show for `CCC(Sc1ccccn1)C(=O)Nc1cccc([N+](=O)[O-])c1` (stereo not drawn)?
VP16 counter: inconclusive; GLP1R inv ag: inconclusive; RORgamma inh: 15.8µM*; HEK293 tox: -2.1%; GLP-1R agonist: 13.9%

What do the screens show for `CS(=O)(=O)c1nc(-c2ccccc2)cc(C(F)(F)F)n1`?
VP16 counter: 1.58µM*; GLP1R inv ag: inconclusive; RORgamma inh: 0.501µM*; HEK293 tox: inconclusive; GLP-1R agonist: -10.3%

What do the screens show for `CC(C)NC(=O)N1CC[C@@]2(CCCN(C(=O)c3cnccn3)C2)C1`?
VP16 counter: -3.7%; RORgamma inh: -1.9%

How did CCCN(CC1CC1)c1nc(N)c(C#N)c(CC#N)c1C#N do in these assays?
VP16 counter: 0.9%; GLP1R inv ag: 91.6%; RORgamma inh: 15.8%; HEK293 tox: 0.1%; GLP-1R agonist: -1.7%

How did Cc1ccc(C(=O)Nc2ccsc2C(=O)O)cc1 do in these assays?
VP16 counter: inconclusive; GLP1R inv ag: inconclusive; RORgamma inh: 11.2µM*; HEK293 tox: -8.8%; GLP-1R agonist: -8.6%

Results for COc1ccc(N2CCN(C(=O)c3ccc4nc(N5CCC(C)CC5)sc4c3)CC2)cc1 ?
GLP1R inv ag: 2.3%; HEK293 tox: -4.2%
